# Data as given in PubChem BioAssay (Tox21).
# A number with no mark means an inactive call. Records with an inconclusive call do not appear. Where a call stands in place of a potency, no number is given. The source made the active and inactive calls. Unless noted, calls follow the shape of the full dose curve.
# Key:
# [1] = Nuclear factor erythroid 2-related factor 2/antioxidant responsive element (Nrf2/ARE) small molecule agonists: qHTS cell viability counter screen in human keratinocytes (AID 1919968; active = well fitted curve in the direction sought with a large enough effect in the repeat runs; an effect the other way counts as inactive or inconclusive; also: nearly all actives have a fitted effect of over 55% in size; also: potency is read from the fitted curve at half-maximal effect)
# Summary of the method: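 KeratinoSens cells (HaCaT keratinocytes stably carrying an ARE-luciferase reporter) were seeded at 1,500 cells/well and rested 5 h at 37 C/5% CO2. They were then exposed to compounds in DMSO for 23 h. Viability was read by CellTiter-Fluor fluorescence after 1 h.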
# [2] = biological target: KiSS-1 receptor (Homo sapiens) (UniProt Q969F8); assay: Human kisspeptin (KISS1R) small molecule agonists, calcium flux assay in KISS1R-HEK293 cells (AID 1920064; active = well fitted curve in the direction sought with a large enough effect in the repeat runs; an effect the other way counts as inactive or inconclusive)
# Summary of the method: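 HEK293 cells stably expressing human KISS1R were plated 18 h at 37 °C, loaded with calcium dye for 1 h at 37 °C, then given compound by pin tool. Fluorescence (Ex/Em 480/540) was read kinetically for 3 min.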
# [3] = G protein-coupled receptor (GPCR) small molecule agonists, calcium flux assay: HEK293 wild type cell line counter screen (AID 1920065)
# Summary of the method: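 Cells were plated and cultured 18 h at 37 C/5% CO2, then loaded with calcium dye for 1 h at 37 C. Compounds in DMSO were pin-transferred in agonist mode, and fluorescence (Ex/Em 480/540) was read kinetically for 3 min at 1 s intervals.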
# [4] = p53 small molecule agonists, cell-based qHTS assay with human liver microsomes (AID 1963577);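 also: p53 response element beta-lactamase reporter cells with liver microsomes plus NADPH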
# Summary of the method: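 HLM-supplemented p53RE-bla reporter assay: 16 h compound exposure at 37 C, microsomes and NADPH each 0.5 mg/mL final, read by fluorescence intensity.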
# [5] = p53 small molecule agonists, cell-based qHTS assay with rat liver microsomes: qHTS cell viability counter screen (AID 1963580); also: nearly all actives have a fitted effect of over 45% in size; also: potency is read from the fitted curve at half-maximal effect
# Summary of the method: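 Intracellular ATP, by CellTiter-Glo luminescence, defines viability. HCT-116 p53RE-bla cells, 4,000 per well, were compound-treated in the presence of rat liver microsomes and NADPH for 16 h at 37 C.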
# [6] = p53 small molecule agonists, cell-based qHTS assay: qHTS cell viability counter screen (AID 1963581); also: nearly all actives have a fitted effect of over 45% in size; also: potency is read from the fitted curve at half-maximal effect
# Summary of the method: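 p53RE-bla HCT-116 cells were exposed to compounds for 16 h at 37 C; after the beta-lactamase FRET read in the same wells, CellTiter-Glo was added and luminescence (intracellular ATP) read after 30 min at room temperature.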
# [7] = biological target: 5-hydroxytryptamine receptor 2A (Homo sapiens) (UniProt P28223); assay: 5-hydroxytryptamine receptor 2A (HTR2A) small molecule antagonists, cell-based qHTS assay (AID 1963586); also: nearly all actives have a fitted effect of over 45% in size
# Summary of the method: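 Antagonist-mode intracellular calcium assay: DOI (4 nM) added after 5 min compound pre-incubation at room temperature to dye-loaded HTR2A-CHO cells. Fluorescence followed for 3 min, sampled every second.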
# [8] = biological target: Muscarinic acetylcholine receptor M1 (Homo sapiens) (UniProt P11229); assay: Cholinergic receptor muscarinic 1 (CHRM1) small molecule antagonists, cell-based qHTS assay (AID 1963588); also: nearly all actives have a fitted effect of over 40% in size; also: potency is read from the fitted curve at half-maximal effect
# Summary of the method: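 CHRM1-CHO calcium-flux assay, antagonist mode. Cells were seeded 18 h, dye-loaded 1 h at 37 C and given compound for 5 min at RT, then acetylcholine was added at 50nM. FDSS fluorescence was read 3 min; 15 concentrations, three runs.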
# [9] = biological target: Muscarinic acetylcholine receptor M1 (Homo sapiens) (UniProt P11229); assay: Cholinergic receptor muscarinic 1 (CHRM1) small molecule agonists, cell-based qHTS assay (AID 1963589); also: nearly all actives have a fitted effect of over 35% in size
# Summary of the method: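 CHO cells stably expressing human CHRM1, seeded 18 h at 37 C/5% CO2, dye-loaded 1 h at 37 C, then given compound in agonist mode; intracellular calcium fluorescence read kinetically at 1 s intervals. Fifteen concentrations, three independent runs.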
# [10] = cAMP Responsive Elements (CRE) small molecule agonists, cell-based qHTS assay (AID 1963590)
# Summary of the method: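 CRE-bla HEK 293T cells in DMEM with 10% dialyzed FBS, NEAA, pyruvate and 25 mM HEPES were plated 18 h at 37 C/5% CO2, then exposed to compounds in DMSO for 3 h before LiveBLAzer B/G FRET substrate addition.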
# [11] = biological target: D(2) dopamine receptor (Homo sapiens) (UniProt P14416); assay: Dopamine D2 receptor (DRD2) small molecule agonists, cell-based qHTS assay (AID 1963594); also: nearly all actives have a fitted effect of over 35% in size; also: potency is read from the fitted curve at half-maximal effect
# Summary of the method: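 cAMP accumulation in DRD2-HEK293 cells measured by HTRF after 1 h detection; compounds added 10 min before NKH477 (200nM […]) forskolin-analogue stimulation, 30 min at room temperature, with Ro20-1724 present at 0.1 mM final.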
# [12] = biological target: D(2) dopamine receptor (Homo sapiens) (UniProt P14416); assay: Dopamine D2 receptor (DRD2) small molecule antagonists, cell-based qHTS assay (AID 1963595; active = well fitted inhibition curve with a large enough effect in the signal ratio in the repeat runs, with a control signal flat; the % refers to the signal ratio; also: potency is read from the fitted curve at half-maximal effect)
# Summary of the method: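 HEK293 cells stably expressing DRD2 were preincubated with 0.1 mM Ro20-1724, then with compound for 10 min at room temperature. Cells were stimulated with 200 nM NKH477 plus 12 nM quinpirole for 30 min, and cAMP was read by HTRF.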
# [13] = p53 small molecule agonists, cell-based qHTS assay with rat liver microsomes (AID 1963578)
# Summary of the method: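 Quantitative HTS of the Tox21 10K library: p53RE-bla cells, rat liver microsomes plus NADPH at 0.5 mg/mL final each, 16 h at 37 C, beta-lactamase fluorescence detection.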
# [14] = p53 small molecule agonists, cell-based qHTS assay with human liver microsomes: qHTS cell viability counter screen (AID 1963579); also: nearly all actives have a fitted effect of over 45% in size
# Summary of the method: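 Viability of p53RE-bla cells is measured as CellTiter-Glo luminescence following a 16 h, 37 C incubation with compound, liver microsomes from human donors and NADPH.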
# [15] = p53 small molecule agonists, cell-based qHTS assay (AID 1963582; active = well fitted activation curve with a large enough effect in the signal ratio in the repeat runs, not every such curve was filed as active; the % refers to the signal ratio)
# Summary of the method: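 p53RE-bla beta-lactamase reporter cells rested 5 h at 37 C/5% CO2, then received compounds in DMSO by pin transfer and were incubated 16 h at 37 C. LiveBLAzer B/G FRET substrate was loaded for 2 h at room temperature before fluorescence reading.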
# [16] = biological target: 5-hydroxytryptamine receptor 2A (Homo sapiens) (UniProt P28223); assay: 5-hydroxytryptamine receptor 2A (HTR2A) small molecule agonists, cell-based qHTS assay (AID 1963587); also: nearly all actives have a fitted effect of over 30% in size
# Summary of the method: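 Kinetic calcium-flux fluorescence (2 min, 1 sec intervals) after compound addition in agonist mode. HTR2A-CHO cells were cultured 18 h, then dye-loaded 1 h at 37 C.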
# [17] = cAMP Responsive Elements (CRE) small molecule antagonists, cell-based qHTS assay (AID 1963591; active = well fitted inhibition curve with a large enough effect in the signal ratio in the repeat runs, not every such curve was filed as active; the % refers to the signal ratio)
# Summary of the method: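 CRE-bla HEK293T cells were plated 18 h at 37 °C/5% CO2, pinned with compound in DMSO, then stimulated with NKH477 at 0.25 uM final for 3 h. LiveBLAzer B/G FRET substrate was added and plates incubated 2 h at room temperature.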
# [18] = biological target: Beta-2 adrenergic receptor (Homo sapiens) (UniProt P07550); assay: Adrenergic beta2 receptor (ADRB2) small molecule antagonists, cell-based qHTS assay (AID 1963592); also: series mostly up to about 92 µM; nearly all actives have a fitted effect of over 50% in size
# Summary of the method: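 Cells (CHO, stable ADRB2 overexpression) incubated 18-20hr at 37C; compounds added from DMSO; agonist mix (1nM isoproterenol, 100uM IBMX, 25uM Ro-20-1724) added; 0.5hr RT; d2-cAMP and anti-cAMP-cryptate added; 1hr RT; 665/615 nm read.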
# [19] = biological target: Gonadotropin-releasing hormone receptor (Homo sapiens) (UniProt P30968); assay: Human gonadotropin-releasing hormone receptor (GnRHR) small molecule agonists, calcium flux assay in GnRHR-HEK293 cells (AID 1920063); also: nearly all actives have a fitted effect of over 35% in size; also: potency is read from the fitted curve at half-maximal effect
# Summary of the method: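 HEK293 cells stably expressing human GnRHR were plated 18 h at 37 °C, loaded with calcium dye 1 h at 37 °C, then given compound in agonist mode; fluorescence (Ex/Em 480/540) read kinetically for 3 min at 1 s intervals.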
# Sequence of Gonadotropin-releasing hormone receptor (Homo sapiens) (P30968 whole entry, looked up): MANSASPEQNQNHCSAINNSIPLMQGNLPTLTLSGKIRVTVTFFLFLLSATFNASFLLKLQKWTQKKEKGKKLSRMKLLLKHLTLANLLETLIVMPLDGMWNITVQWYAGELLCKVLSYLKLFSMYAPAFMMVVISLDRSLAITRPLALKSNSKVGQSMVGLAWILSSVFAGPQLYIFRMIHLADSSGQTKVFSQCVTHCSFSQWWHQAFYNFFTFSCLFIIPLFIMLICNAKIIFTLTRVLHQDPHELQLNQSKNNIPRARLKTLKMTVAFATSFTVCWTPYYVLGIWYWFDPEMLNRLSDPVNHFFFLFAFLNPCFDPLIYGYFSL
# Sequence of D(2) dopamine receptor (Homo sapiens) (P14416 whole entry, looked up): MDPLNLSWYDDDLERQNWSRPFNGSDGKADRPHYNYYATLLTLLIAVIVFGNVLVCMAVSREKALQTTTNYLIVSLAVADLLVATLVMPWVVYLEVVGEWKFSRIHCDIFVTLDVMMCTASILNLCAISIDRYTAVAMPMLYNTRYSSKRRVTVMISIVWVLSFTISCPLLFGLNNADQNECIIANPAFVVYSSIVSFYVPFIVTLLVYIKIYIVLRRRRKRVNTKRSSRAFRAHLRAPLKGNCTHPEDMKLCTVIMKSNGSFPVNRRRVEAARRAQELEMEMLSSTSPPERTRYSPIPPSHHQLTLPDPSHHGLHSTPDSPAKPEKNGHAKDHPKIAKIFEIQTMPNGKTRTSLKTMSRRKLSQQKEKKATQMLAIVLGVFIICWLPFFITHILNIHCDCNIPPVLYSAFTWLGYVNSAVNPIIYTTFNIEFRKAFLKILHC
# Sequence of KiSS-1 receptor (Homo sapiens) (Q969F8 whole entry, looked up): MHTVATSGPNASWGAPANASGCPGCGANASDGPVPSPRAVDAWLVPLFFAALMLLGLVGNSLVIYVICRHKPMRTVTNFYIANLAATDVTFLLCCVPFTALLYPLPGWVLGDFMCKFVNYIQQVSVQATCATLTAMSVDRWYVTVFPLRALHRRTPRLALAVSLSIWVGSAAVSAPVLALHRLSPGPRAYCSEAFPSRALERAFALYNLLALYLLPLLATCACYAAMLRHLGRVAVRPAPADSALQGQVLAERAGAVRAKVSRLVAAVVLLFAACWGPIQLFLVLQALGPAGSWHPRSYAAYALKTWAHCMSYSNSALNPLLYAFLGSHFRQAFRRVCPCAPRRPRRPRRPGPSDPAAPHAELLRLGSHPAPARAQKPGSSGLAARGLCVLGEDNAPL
# Sequence of 5-hydroxytryptamine receptor 2A (Homo sapiens) (P28223 whole entry, looked up): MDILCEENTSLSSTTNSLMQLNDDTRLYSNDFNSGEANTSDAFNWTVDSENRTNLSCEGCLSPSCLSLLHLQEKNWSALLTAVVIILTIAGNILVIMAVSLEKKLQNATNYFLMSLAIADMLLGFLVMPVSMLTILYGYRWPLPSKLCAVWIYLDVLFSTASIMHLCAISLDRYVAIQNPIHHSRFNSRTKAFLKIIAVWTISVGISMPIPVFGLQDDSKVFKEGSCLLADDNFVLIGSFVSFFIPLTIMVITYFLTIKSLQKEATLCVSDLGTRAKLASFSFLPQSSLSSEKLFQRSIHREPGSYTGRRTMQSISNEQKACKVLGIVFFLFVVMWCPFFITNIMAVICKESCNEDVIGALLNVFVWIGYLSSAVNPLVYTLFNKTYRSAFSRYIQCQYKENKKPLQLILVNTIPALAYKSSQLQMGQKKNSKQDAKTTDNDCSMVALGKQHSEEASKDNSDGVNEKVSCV
# Sequence of Beta-2 adrenergic receptor (Homo sapiens) (P07550 whole entry, looked up): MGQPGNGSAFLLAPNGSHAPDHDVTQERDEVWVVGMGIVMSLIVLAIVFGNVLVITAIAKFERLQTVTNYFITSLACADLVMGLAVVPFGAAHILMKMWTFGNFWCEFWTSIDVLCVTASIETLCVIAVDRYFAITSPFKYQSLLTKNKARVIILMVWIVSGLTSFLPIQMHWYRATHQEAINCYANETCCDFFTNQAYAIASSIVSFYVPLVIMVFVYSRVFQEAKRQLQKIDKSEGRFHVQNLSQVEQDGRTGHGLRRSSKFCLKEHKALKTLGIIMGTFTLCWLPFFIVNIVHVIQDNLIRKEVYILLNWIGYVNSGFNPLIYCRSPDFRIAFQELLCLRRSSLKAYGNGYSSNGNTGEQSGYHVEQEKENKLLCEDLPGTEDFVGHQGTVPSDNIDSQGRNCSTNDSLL
# Sequence of Muscarinic acetylcholine receptor M1 (Homo sapiens) (P11229 whole entry, looked up): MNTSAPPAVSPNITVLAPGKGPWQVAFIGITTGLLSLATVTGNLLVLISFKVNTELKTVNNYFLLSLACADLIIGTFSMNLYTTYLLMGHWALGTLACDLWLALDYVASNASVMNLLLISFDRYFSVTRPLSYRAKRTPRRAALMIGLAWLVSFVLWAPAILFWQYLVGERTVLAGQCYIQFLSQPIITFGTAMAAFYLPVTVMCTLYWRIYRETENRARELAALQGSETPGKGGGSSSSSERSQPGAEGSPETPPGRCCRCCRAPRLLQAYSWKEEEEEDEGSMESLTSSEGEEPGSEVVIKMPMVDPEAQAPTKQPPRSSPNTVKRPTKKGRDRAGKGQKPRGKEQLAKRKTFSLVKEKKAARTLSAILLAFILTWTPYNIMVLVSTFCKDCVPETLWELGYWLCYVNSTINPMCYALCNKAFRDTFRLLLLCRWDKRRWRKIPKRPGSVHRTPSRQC
smiles,measurement,setting,value
O=CC(Br)(Br)Br,Potency,[1],8.61 µM (active)
same,Potency,[2],inactive
same,Potency,[3],inactive
same,Potency,[4],inactive
same,Potency,[5],inactive
same,Potency,[6],inactive
same,Potency,[7],inactive
same,Potency,[8],inactive
same,Potency,[9],inactive
same,Potency,[10],inactive
same,Potency,[11],inactive
same,Potency,[12],inactive
CCOc1nc(C(Cl)(Cl)Cl)ns1,Potency,[1],inactive
same,Potency,[2],inactive
same,Potency,[3],inactive
same,Potency,[13],inactive
same,Potency,[14],inactive
same,Potency,[5],inactive
same,Potency,[6],inactive
same,Potency,[15],inactive
same,Potency,[7],inactive
same,Potency,[16],inactive
same,Potency,[9],inactive
same,Potency,[10],inactive
same,Potency,[17],inactive
same,Potency,[18],inactive
same,Potency,[12],inactive
COP(=O)(OC)SCn1c(=O)oc2cc(Cl)cnc21,Potency,[1],inactive
same,Potency,[2],inactive
same,Potency,[3],inactive
same,Potency,[4],inactive
same,Potency,[5],inactive
same,Potency,[7],inactive
same,Potency,[16],inactive
same,Potency,[8],inactive
same,Potency,[9],inactive
same,Potency,[18],inactive
same,Potency,[11],inactive
same,Potency,[12],inactive
Nc1c(Cl)c(Cl)c(Cl)c(Cl)c1Cl,Potency,[1],inactive
same,Potency,[19],inactive
same,Potency,[3],inactive
same,Potency,[14],inactive
same,Potency,[5],inactive
same,Potency,[6],inactive
same,Potency,[7],inactive
same,Potency,[16],inactive
same,Potency,[8],inactive
same,Potency,[9],inactive
same,Potency,[10],inactive
same,Potency,[18],inactive
same,Potency,[12],inactive
CN(C)C(=S)[S-].CN(C)C(=S)[S-].[Cu+2],Potency,[1],0.297 µM (active)
same,activity change,[19],"5.57% [at 11.8 µM, stronger effect = higher value]"
same,activation,[2],0.935% [at 15.8 µM]
same,"activity change, negative = cytotoxicity",[14],-25.4% [at 13.5 µM]
same,"activity, negative = inhibition",[7],13.6% [at 12.7 µM]
same,activation,[16],16.6% [at 15.9 µM]
same,"activity, negative = inhibition",[8],-2.33% [at 12.6 µM]
same,activation,[9],0.767% [at 15.8 µM]
same,"activity change, negative = inhibition",[17],-106% [at 18.9 µM]
same,"activity change, negative = inhibition",[18],0.898% [at 19 µM]
same,activation,[11],0.949% [at 19 µM]
same,"activity change, negative = inhibition",[12],2.62% [at 18.9 µM]
C=CCOC(=O)C(C)(C)OC(=O)c1cc(-n2c(=O)cc(C(F)(F)F)n(C)c2=O)ccc1Cl,Potency,[1],inactive
same,Potency,[2],inactive
same,Potency,[3],inactive
same,Potency,[14],inactive
same,Potency,[5],inactive
same,Potency,[6],inactive
same,Potency,[15],inactive
same,Potency,[16],inactive
same,Potency,[8],inactive
same,Potency,[9],inactive
same,Potency,[10],inactive
same,Potency,[18],inactive
same,Potency,[11],inactive
same,Potency,[12],inactive
COP(=O)(OC)O/C(C)=C/C(=O)N(C)C,Potency,[1],inactive
same,Potency,[19],inactive
same,Potency,[3],inactive
same,Potency,[14],inactive
same,Potency,[5],inactive
same,Potency,[6],inactive
same,Potency,[15],inactive
same,Potency,[7],inactive
same,Potency,[16],inactive
same,Potency,[8],inactive
same,Potency,[9],inactive
same,Potency,[10],inactive
same,Potency,[17],inactive
same,Potency,[18],inactive
same,Potency,[11],inactive
CC(=O)[O-].CC(=O)[O-].[Hg+2],Potency,[1],3.06 µM (active)
same,Potency,[19],38.9 µM (active)
same,Potency,[3],inactive
same,Potency,[5],16.2 µM (active)
same,Potency,[6],7.25 µM (active)
same,Potency,[7],inactive
same,Potency,[8],21.1 µM (active)
same,Potency,[11],14.2 µM (active)
same,Potency,[12],5.45 µM (active)
CC(=O)[O-].CC(=O)[O-].O.O.O.[Pb+2],Potency,[1],inactive
same,Potency,[2],inactive
same,Potency,[3],inactive
same,Potency,[14],inactive
same,Potency,[5],inactive
same,Potency,[6],inactive
same,Potency,[7],inactive
same,Potency,[16],inactive
same,Potency,[8],inactive
same,Potency,[9],inactive
same,Potency,[10],inactive
same,Potency,[17],inactive
same,Potency,[18],inactive
same,Potency,[11],inactive
same,Potency,[12],inactive
